Source: PubChem BioAssay AID1159580 (chemical genetic matrix, 2015)
Hit rate of the full screen: of about 5,500 compounds, about 2,000 (36%) were called active. Another 18% or so got no clear call; they are omitted. No stated cut-off is given here; in the data, active means normalized growth mostly below about 0.91 (no sharp cut-off); inconclusive means no clear call, values can overlap the other calls; inactive means mostly above about 0.92. The list shows a part of the results.

Assay: chemical genetic growth profiling, strain panel (AID 1159580);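 further: tested at 20 µM; growth read once vehicle control cultures reached saturation at 30 °C; 1 = growth at the plate median or of vehicle wells; lower values mean less growth of the strain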
Settings: growth OD

Measured: normalized growth

NC(Cc1c[nH]c2ccccc12)C(=O)O (configuration not stated)
inactive: S. cerevisiae deletion strains, locus YJR075W, strain HOC1, hits give low values 1 | S. cerevisiae deletion strains, locus YKL009W, strain mrt4, hits give low values 1.01 | S. cerevisiae deletion strains, locus YKL068W, hits give low values 0.99 | S. cerevisiae deletion strains, locus YKL085W, strain MDH1 (second series), hits give low values 1.02 | S. cerevisiae deletion strains, locus YKL085W, strain MDH1, hits give low values 1.02 | S. cerevisiae deletion strains, locus YKL160W, strain elf1, hits give low values 1.02 | S. cerevisiae deletion strains, locus YKL190W, strain CNB1, hits give low values 0.989 | S. cerevisiae deletion strains, locus YKR001C, strain vps1, hits give low values 1 | S. cerevisiae deletion strains, locus YKR026C, strain gcn3, hits give low values 1.02 | S. cerevisiae deletion strains, locus YKR091W, strain srl3, hits give low values 1.02 | S. cerevisiae deletion strains, locus YLL001W, strain dnm1, hits give low values 1.02 | S. cerevisiae deletion strains, locus YLL026W, hits give low values 1.02 | S. cerevisiae deletion strains, locus YLL041C, strain sdh2, hits give low values 1.01 | S. cerevisiae deletion strains, locus YLR027C, strain aat2, hits give low values 1.01 | S. cerevisiae deletion strains, locus YLR039C, strain RIC1, hits give low values 0.991 | S. cerevisiae deletion strains, locus YLR058C, strain SHM2, hits give low values 0.975 | S. cerevisiae deletion strains, locus YLR102C, strain apc9, hits give low values 0.992 | S. cerevisiae deletion strains, locus YLR113W, strain HOG1, hits give low values 0.969 | S. cerevisiae deletion strains, locus YLR221C, strain rsa3, hits give low values 1.01 | S. cerevisiae deletion strains, locus YLR258W, strain gsy2, hits give low values 1.01 | S. cerevisiae deletion strains, locus YLR262C, strain YPT6 (second series), hits give low values 1.03 | S. cerevisiae deletion strains, locus YLR262C, strain YPT6, hits give low values 0.962 | S. cerevisiae deletion strains, locus YLR268W, strain sec22, hits give low values 1.02 | S. cerevisiae deletion strains, locus YLR320W, strain mms22, hits give low values 0.995 | S. cerevisiae deletion strains, locus YLR330W, strain CHS5, hits give low values 0.99 | S. cerevisiae deletion strains, locus YLR342W, strain FKS1 (second series), hits give low values 1.03 | S. cerevisiae deletion strains, locus YLR342W, strain FKS1, hits give low values 1.02 | S. cerevisiae deletion strains, locus YLR357W, strain rsc2, hits give low values 1.04 | S. cerevisiae deletion strains, locus YLR370C, strain arc18, hits give low values 1.02 | S. cerevisiae deletion strains, locus YLR371W, strain rom2, hits give low values 0.991 | S. cerevisiae deletion strains, locus YLR384C, strain iki3, hits give low values 1.02 | S. cerevisiae deletion strains, locus YLR418C, strain cdc73, hits give low values 1.04 | S. cerevisiae deletion strains, locus YML016C, strain PPZ1, hits give low values 0.989 | S. cerevisiae deletion strains, locus YML032C, strain rad52, hits give low values 0.992 | S. cerevisiae deletion strains, locus YML120C, strain ndi1, hits give low values 1.01 | S. cerevisiae deletion strains, locus YML124C, strain tub3, hits give low values 0.997 | S. cerevisiae deletion strains, locus YMR058W, strain fet3, hits give low values 1.02 | S. cerevisiae deletion strains, locus YMR078C, strain ctf18, hits give low values 0.979 | S. cerevisiae deletion strains, locus YMR125W, strain sto1, hits give low values 1.03 | S. cerevisiae deletion strains, locus YMR129W, hits give low values 1.02 | S. cerevisiae deletion strains, locus YMR205C, strain PFK2, hits give low values 1.03 | S. cerevisiae deletion strains, locus YMR223W, strain ubp8, hits give low values 1 | S. cerevisiae deletion strains, locus YMR231W, strain pep5, hits give low values 1.02 | S. cerevisiae deletion strains, locus YMR263W, strain SAP30, hits give low values 0.983 | S. cerevisiae deletion strains, locus YMR307W, strain GAS1, hits give low values 1.08 | S. cerevisiae deletion strains, locus YNL067W, strain RPL9B, hits give low values 0.992 | S. cerevisiae deletion strains, locus YNL071W, strain lat1, hits give low values 1.02 | S. cerevisiae deletion strains, locus YNL128W, strain TEP1, hits give low values 0.975 | S. cerevisiae deletion strains, locus YNL153C, strain GIM3, hits give low values 0.992 | S. cerevisiae deletion strains, locus YNL183C, strain NPR1, hits give low values 0.941 | S. cerevisiae deletion strains, locus YNL209W, strain ssb2, hits give low values 1.03 | S. cerevisiae deletion strains, locus YNL233W, strain BNI4, hits give low values 0.999 | S. cerevisiae deletion strains, locus YNL248C, strain rpa49, hits give low values 1.02 | S. cerevisiae deletion strains, locus YNL250W, strain rad50, hits give low values 0.975 | S. cerevisiae deletion strains, locus YNL271C, strain bni1, hits give low values 1.01 | S. cerevisiae deletion strains, locus YNL298W, strain CLA4, hits give low values 0.995 | S. cerevisiae deletion strains, locus YNL307C, strain MCK1, hits give low values 0.991 | S. cerevisiae deletion strains, locus YNL322C, strain KRE1 (second series), hits give low values 1.02 | S. cerevisiae deletion strains, locus YNL322C, strain KRE1, hits give low values 0.989 | S. cerevisiae deletion strains, locus YNR049C, strain mso1, hits give low values 1.02 | S. cerevisiae deletion strains, locus YNR052C, strain pop2, hits give low values 0.991 | S. cerevisiae deletion strains, locus YOL006C, strain TOP1, hits give low values 1.03 | S. cerevisiae deletion strains, locus YOL012C, strain htz1 2.02 | S. cerevisiae deletion strains, locus YOL147C, strain pex11, hits give low values 0.998 | S. cerevisiae deletion strains, locus YOR001W, strain rrp6, hits give low values 0.992 | S. cerevisiae deletion strains, locus YOR061W, strain CKA2, hits give low values 0.973 | S. cerevisiae deletion strains, locus YOR069W, strain VPS5, hits give low values 0.991 | S. cerevisiae deletion strains, locus YOR070C, strain gyp1, hits give low values 1.02 | S. cerevisiae deletion strains, locus YOR080W, strain dia2, hits give low values 1.02 | S. cerevisiae deletion strains, locus YOR083W, strain WHI5, hits give low values 1.01 | S. cerevisiae deletion strains, locus YOR106W, strain vam3, hits give low values 1 | S. cerevisiae deletion strains, locus YOR136W, strain idh2, hits give low values 0.992 | S. cerevisiae deletion strains, locus YOR144C, strain elg1, hits give low values 1 | S. cerevisiae deletion strains, locus YOR184W, strain ser1, hits give low values 1 | S. cerevisiae deletion strains, locus YOR231W, strain MKK1, hits give low values 0.946 | S. cerevisiae deletion strains, locus YOR265W, strain rbl2, hits give low values 1.01 | S. cerevisiae deletion strains, locus YOR270C, strain vph1, hits give low values 1.04 | S. cerevisiae deletion strains, locus YOR290C, strain snf2, hits give low values 1.01 | S. cerevisiae deletion strains, locus YOR316C, strain cot1, hits give low values 0.981 | S. cerevisiae deletion strains, locus YPL051W, strain arl3, hits give low values 1.01 | S. cerevisiae deletion strains, locus YPL055C, strain LGE1, hits give low values 0.981 | S. cerevisiae deletion strains, locus YPL078C, strain atp4, hits give low values 1.01 | S. cerevisiae deletion strains, locus YPL106C, strain sse1, hits give low values 1.02 | S. cerevisiae deletion strains, locus YPL240C, strain hsp82, hits give low values 1.02 | S. cerevisiae deletion strains, locus YPL241C, strain CIN2, hits give low values 0.995 | S. cerevisiae deletion strains, locus YPL256C, strain CLN2, hits give low values 0.963 | S. cerevisiae deletion strains, locus YPR119W, strain clb2, hits give low values 0.996 | S. cerevisiae deletion strains, locus YPR141C, strain kar3, hits give low values 0.985 | S. cerevisiae deletion strains, locus YPR163C, strain tif3, hits give low values 0.998 | S. cerevisiae deletion strains, locus YPR167C, strain met16, hits give low values 1 | S. cerevisiae deletion strains, strain wtn01, hits give low values 0.984 | S. cerevisiae strains, strain wild type, hits give low values 0.997
